Experimental data taken from PubChem BioAssay (Tox21).
Inconclusive results are not listed. The source made the active and inactive calls. Unless noted, the call rests on the fitted dose curve; in most records, active means well fitted curve in the direction sought with a large enough effect in the repeat runs; inconclusive means weak or mixed curves; inactive means no such curve, though single readings can be large; an effect the other way counts as inactive or inconclusive.

Legend:
[1] = qHTS assay to identify small molecule agonists of the peroxisome proliferator-activated receptor delta (PPARd) signaling pathway - cell viability counter screen (AID 743211); further: nearly all actives have a fitted effect of over 55% in size
How it was run: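 Following 5 h plating at 37 C and 5% CO2, PPARd UAS-bla HEK293H cells took up test compounds for 17 h. Viability was quantified by luminescence 30 min after CellTiter-Glo addition at room temperature.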

[2] = qHTS assay to identify small molecule antagonists of the peroxisome proliferator-activated receptor delta (PPARd) signaling pathway - cell viability counter screen (AID 743213); further: nearly all actives have a fitted effect of over 50% in size
How it was run: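 In this counter screen, HEK293H cells carrying a UAS-beta-lactamase reporter are co-treated with test compounds and 300 nM L165041 (final) for 17 h at 37 C; cell viability is quantified by CellTiter-Glo luminescence.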

[3] = qHTS assay to identify small molecule agonists of the farnesoid-X-receptor (FXR) signaling pathway - cell viability counter screen (AID 743218); further: nearly all actives have a fitted effect of over 45% in size
How it was run: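 Parallel cytotoxicity test: compound-treated (16 h, 37 C) HEK 293T FXR-bla reporter cells were lysed with CellTiter-Glo and luminescence recorded.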

[4] = qHTS assay to identify small molecule antagonists of the farnesoid-X-receptor (FXR) signaling pathway - cell viability counter screen (AID 743221; active means well fitted cell-killing curve with a large enough effect in the repeat runs, not every such curve was filed as active; further: nearly all actives have a fitted effect of over 50% in size)
How it was run: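 Compound effects on cell number were measured as CellTiter-Glo luminescence in HEK 293T cells expressing FXR-UAS-bla, after 16 h at 37 C with 50 uM CDCA (final).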

[5] = biological target: Vitamin D3 receptor (Homo sapiens) (UniProt P11473); test: qHTS assay to identify small molecule agonists of the vitamin D receptor (VDR) signaling pathway (AID 743222; calls by dose curve)
Sequence of Vitamin D3 receptor (Homo sapiens) (P11473 whole entry, looked up): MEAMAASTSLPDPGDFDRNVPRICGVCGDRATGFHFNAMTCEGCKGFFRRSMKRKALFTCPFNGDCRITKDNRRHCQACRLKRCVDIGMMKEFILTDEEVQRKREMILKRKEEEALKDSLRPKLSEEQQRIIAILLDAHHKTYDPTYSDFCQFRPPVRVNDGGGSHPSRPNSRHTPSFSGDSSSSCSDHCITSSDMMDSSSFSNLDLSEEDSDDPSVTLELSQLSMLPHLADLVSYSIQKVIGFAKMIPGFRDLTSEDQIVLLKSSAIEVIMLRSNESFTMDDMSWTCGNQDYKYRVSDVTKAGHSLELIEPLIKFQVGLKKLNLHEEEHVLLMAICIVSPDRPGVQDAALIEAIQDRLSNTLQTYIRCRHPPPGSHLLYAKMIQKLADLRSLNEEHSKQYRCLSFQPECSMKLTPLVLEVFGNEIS
How it was run: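 In VDR-bla cells, compound-induced beta-lactamase expression is quantified by FRET substrate fluorescence. Treatment lasts 16 h at 37C; substrate develops 2 h at room temperature.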

[6] = biological target: Vitamin D3 receptor (Homo sapiens) (UniProt P11473); test: qHTS assay to identify small molecule antagonists of the vitamin D receptor (VDR) signaling pathway (AID 743223; active means well fitted inhibition curve with a large enough effect in the signal ratio in the repeat runs, not every such curve was filed as active; the % refers to the signal ratio)
How it was run: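 Beta-lactamase activity in VDR-bla cells is measured by FRET substrate fluorescence (2 h, room temperature) after cells spend 16 h at 37C with test compound and 3 nM final 1alpha,25-dihydroxyvitamin D3.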

[7] = qHTS assay to identify small molecule agonists of the vitamin D receptor (VDR) signaling pathway - cell viability counter screen (AID 743224); further: series mostly up to about 63 µM; nearly all actives have a fitted effect of over 50% in size
How it was run: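 Plated VDR-bla cells (4 h, 37C) received compound, incubated 16 h, then LiveBLAzer substrate 2 h RT; CellTiter-Glo added afterwards, luminescence read at 30 min.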

[8] = qHTS assay to identify small molecule antagonists of the vitamin D receptor (VDR) signaling pathway - cell viability counter screen (AID 743225); further: nearly all actives have a fitted effect of over 50% in size
How it was run: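 In this counter screen, VDR-bla HEK 293T cells receive test compound plus 3 nM final calcitriol for 16 h at 37C. Room-temperature steps of 2 h with the beta-lactamase substrate, then 30 min with CellTiter-Glo, precede the luminescence read.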

[9] = qHTS assay to identify small molecule agonists of the NFkB signaling pathway (AID 1159509; active means well fitted curve in the direction sought with a large enough effect in the signal ratio in the repeat runs, not every such curve was filed as active; the % refers to the signal ratio; further: series mostly up to about 61 µM)
How it was run: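 ME-180 NFkB-bla, 2,000 cells/well, overnight plating; cpd pinned in DMSO, 5 h 37 C; B/G FRET substrate 1.5 h RT; ex 405, em 460/530 nm.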

[10] = qHTS assay to identify small molecule agonists of the NFkB signaling pathway - cell viability counter screen (AID 1159515; calls by dose curve; further: series mostly up to about 61 µM; nearly all actives have a fitted effect of over 55% in size)
How it was run: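 Using the same wells as the NFkB reporter read, ME-180 NFkB-bla cells given compounds for 5 hr were assessed for viability via CellTiter-Glo, with luminescence taken after a 30 min room-temperature incubation.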

[11] = qHTS assay to identify small molecule agonists of the endoplasmic reticulum stress response signaling pathway (AID 1159516; active means well fitted activation curve with a large enough effect in the signal ratio in the repeat runs, not every such curve was filed as active; the % refers to the signal ratio)
How it was run: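 An ESRE-bla HeLa cell assay: compounds were pin-transferred from DMSO onto overnight-plated cells and left 5 hr at 37 C. Substrate was then loaded for 2 hr at room temperature before reading fluorescence at 460 nm and 530 nm.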

[12] = qHTS assay to identify small molecule agonists of the endoplasmic reticulum stress response signaling pathway - cell viability counter screen (AID 1159517; calls by dose curve; further: nearly all actives have a fitted effect of over 50% in size; further: potency means the concentration at half of the fitted maximal effect)
How it was run: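 CellTiter-Glo was added to wells already read for beta-lactamase FRET, and luminescence was recorded 30 min later. Cells: ESRE-bla HeLa, 1,500 per well, compound exposure 5 hr at 37 C.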

[13] = qHTS assay to identify small molecule antagonists of the retinoid-related orphan receptor gamma (ROR-gamma) signaling pathway - cell viability counter screen (AID 1159520); further: nearly all actives have a fitted effect of over 50% in size
How it was run: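 Tet-on ROR gamma CHO cells (1,000/well) were plated 4 hr, given compounds in DMSO for 2 hr at 37 C, then induced with 1 uM final doxycycline for 16 hr. Viability was read as ATP by CellTiter-Glo luminescence after 30 min.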

[14] = biological target: Nuclear receptor ROR-gamma (Homo sapiens) (UniProt P51449); test: qHTS assay to identify small molecule antagonists of the retinoid-related orphan receptor gamma (ROR-gamma) signaling pathway (AID 1159521)
How it was run: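 Screening format: cell-based luciferase reporter in CHO cells with doxycycline-inducible RORγ. Compound pre-exposure lasts 2 h, doxycycline is 1 uM final, induction runs 16 h at 37 C, and ONE-Glo luminescence is read.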

[15] = qHTS assay to identify small molecule agonists of the AP-1 signaling pathway - cell viability counter screen (AID 1159525; calls by dose curve; further: nearly all actives have a fitted effect of over 55% in size)
How it was run: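 ME-180 AP-1-bla, 2500 cells/well, Opti-MEM + 0.5% dialyzed FBS; overnight 37 °C; cpd 15-pt titration, 5 h 37 °C; CellTiter-Glo 30 min RT; luminescence read; normalised to TOAB and DMSO controls.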

[16] = qHTS assay to identify small molecule agonists of the AP-1 signaling pathway (AID 1159526; calls by dose curve)
[17] = biological target: Bile acid receptor (Homo sapiens) (UniProt Q96RI1); test: qHTS assay to identify small molecule antagonists of the farnesoid-X-receptor (FXR) signaling pathway (AID 743217; active means well fitted inhibition curve with a large enough effect in the signal ratio in the repeat runs, not every such curve was filed as active; the % refers to the signal ratio)
Sequence of Bile acid receptor (Homo sapiens) (Q96RI1 whole entry, looked up): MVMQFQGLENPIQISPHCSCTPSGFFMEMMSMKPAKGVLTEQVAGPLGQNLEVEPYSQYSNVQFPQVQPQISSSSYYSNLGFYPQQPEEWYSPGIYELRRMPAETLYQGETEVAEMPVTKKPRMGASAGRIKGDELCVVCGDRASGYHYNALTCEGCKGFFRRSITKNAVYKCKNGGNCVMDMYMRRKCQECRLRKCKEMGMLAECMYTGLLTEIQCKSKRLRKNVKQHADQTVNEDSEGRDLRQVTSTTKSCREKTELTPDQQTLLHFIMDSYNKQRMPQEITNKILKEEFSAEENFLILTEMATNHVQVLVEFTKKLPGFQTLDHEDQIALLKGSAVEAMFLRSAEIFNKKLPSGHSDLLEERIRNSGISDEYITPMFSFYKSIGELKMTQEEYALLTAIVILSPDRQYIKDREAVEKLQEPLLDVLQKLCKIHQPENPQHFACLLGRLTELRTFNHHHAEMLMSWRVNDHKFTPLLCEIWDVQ
How it was run: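 GeneBLAzer FXR-UAS-bla HEK 293T, CDCA-stimulated (50 uM final). Compound treatment 16 h, 37 °C. Detection: beta-lactamase cleavage of B/G FRET substrate, fluorescence.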

[18] = biological target: Bile acid receptor (Homo sapiens) (UniProt Q96RI1); test: qHTS assay to identify small molecule agonists of the farnesoid-X-receptor (FXR) signaling pathway (AID 743220; active means well fitted activation curve with a large enough effect in the signal ratio in the repeat runs, not every such curve was filed as active; the % refers to the signal ratio)
How it was run: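 Beta-lactamase reporter under UAS control in GeneBLAzer FXR HEK 293T cells (5000/well) measured with LiveBLAzer FRET substrate after 2 h at room temperature. Compound exposure lasted 16 h at 37C.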

[19] = biological target: Peroxisome proliferator-activated receptor delta (Homo sapiens) (UniProt Q03181); test: qHTS assay to identify small molecule antagonists of the peroxisome proliferator-activated receptor delta (PPARd) signaling pathway (AID 743215; active means well fitted inhibition curve with a large enough effect in the signal ratio in the repeat runs, not every such curve was filed as active; the % refers to the signal ratio;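 further: cells stimulated with agonist L165041 at 300 nM final during compound exposure; series mostly up to about 62 µM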)
Sequence of Peroxisome proliferator-activated receptor delta (Homo sapiens) (Q03181 whole entry, looked up): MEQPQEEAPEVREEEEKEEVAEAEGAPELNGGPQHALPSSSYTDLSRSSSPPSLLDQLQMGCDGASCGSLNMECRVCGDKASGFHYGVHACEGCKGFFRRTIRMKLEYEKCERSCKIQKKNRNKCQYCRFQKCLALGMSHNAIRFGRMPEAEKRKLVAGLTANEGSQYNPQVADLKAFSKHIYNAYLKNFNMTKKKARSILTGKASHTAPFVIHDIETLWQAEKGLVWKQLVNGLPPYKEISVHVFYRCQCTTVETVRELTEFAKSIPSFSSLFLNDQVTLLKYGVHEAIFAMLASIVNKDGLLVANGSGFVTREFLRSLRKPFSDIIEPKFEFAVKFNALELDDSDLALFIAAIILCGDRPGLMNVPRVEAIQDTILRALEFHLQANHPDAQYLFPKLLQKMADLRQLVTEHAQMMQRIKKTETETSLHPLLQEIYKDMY
How it was run: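 HEK293H UAS-bla, PPARd; agonist L165041 300 nM final with cpd in DMSO; 37 C 17 h; FRET substrate, RT 2 h; fluorescence intensity.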

Measured: Potency

O=P(O)(O)OP(=O)(O)O
not listed: [17] | [18] | [19]
inactive: all other assays above

CC1=C(C(=O)O)N2C(=O)[C@@H](NC(=O)[C@H](N)c3ccc(O)cc3)[C@H]2SC1
not listed: [2] | [6] | [19]
inactive: all other assays above

COC(=O)CCc1ccc(OCC(O)CNC(C)C)cc1 (stereo not drawn)
not listed: [17] | [18] | [19]
inactive: all other assays above

Cc1cc(Cl)c(C)cc1Cl
active: [12] 54.9 µM
not listed: [6] | [17] | [18] | [19]
inactive: all other assays above

CC(C)(C)c1n[nH]c(=S)n(N)c1=O
not listed: [6] | [17] | [18] | [19]
inactive: all other assays above

BrCc1cccc(Oc2ccccc2)c1
not listed: [17] | [18]
inactive: all other assays above

CC(CO)c1ccccc1 (stereo not drawn)
not listed: [2] | [5] | [6] | [17] | [18] | [19]
inactive: all other assays above

FC(F)(F)c1ccccc1-n1ccnc1
not listed: [2] | [3] | [17] | [18]
inactive: all other assays above
